Bioassay records deposited in PubChem by University of Kansas High Throughput Screening Laboratory.
Shown are actives, neighbours in structure and some others; about 3.5% of the full set was active somewhere.
Pf apPOL block: Pf-apPOL DNA polymerase inhibition; Recombinant Pf-apPOL, molecular beacon fluorescence, 1.5 h; inhibition, % at 10 µM; 210,000 compounds, 0.25% hits; AID 1794808
mHTT CaM bind: inhibitors of human mutant huntingtin-calmodulin interaction; inhibition, % at 15 µM; P42858; AlphaScreen His-mHTT/GST-CaM binding, luminescence; 190,000 compounds, 3.6% hits;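 also: 0% = both proteins with DMSO and 100% = one protein alone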
Starred values were filed as active, the others as inactive; . = no result given; + = active, no number. Rule as the data show it: active = inhibition above about 50%; inactive = the rest.

SMILES	Pf apPOL block	mHTT CaM bind
O=C(NC1CCCCCC1)c1ccc(N2CCC3(CC2)OCCO3)c([N+](=O)[O-])c1	-8.5	24.0
Cc1ccc(-n2nc(C)c3c2OC(N)=C(C#N)C3c2c(F)cccc2Cl)cc1 (configuration not stated)	-0.5	10.2
COc1cccc(OC)c1C(=O)N1CCCC1c1cc(C)on1 (configuration not stated)	5.4	-4.2
COc1ccc2cc(-c3csc(NC(=O)CCC(=O)NCc4ccccn4)n3)c(=O)oc2c1	-0.8	2.0
Cc1ccc2[nH]c3c(c2c1)CCCC3NC(N)=O (configuration not stated)	-9.6	29.9
O=S(=O)(c1cc(F)cc(F)c1)N1CCC(c2noc(-c3cccc(F)c3)n2)CC1	-9.2	-0.6
Cc1cc(-c2ccc(/C=C/[N+](=O)[O-])o2)c([N+](=O)[O-])cc1C	3.0	65.0*
COc1ccc(CCNC(=O)CN2N=C(c3ccc(Cl)cc3)CCC2=O)cc1OC	-17.6	15.0
Cc1ccccc1NC(=O)N1CCC2(CC1)Nc1ccccc1-n1cccc12	-2.1	32.9
Cn1nc(-c2nc(-c3ccccc3)no2)c2c1CCN(C(=O)c1ccccc1)C2	-0.1	51.5*
CCc1c(-c2ccccc2)n(Cc2ccco2)c2nc3c(c(=O)n(C)c(=O)n3C)n12	-7.9	7.0
CC(=O)Nc1ccc(-c2nc3ccc(NC(C)=O)cc3[nH]2)cc1	81.4*	0.8
COc1cc(CN2CCN(c3ccc(C(C)=O)cc3)CC2)cc(I)c1O	-1.8	55.3*
O=c1c2c(-c3ccccc3)csc2nc2c3ccccc3c(NCc3ccco3)nn12	1.1	100.0*
COc1cc2c(cc1NC(=O)c1cccs1)oc1ccccc12	-2.4	-17.8
COc1ccc(CC(=O)N2CCc3nc(Cc4cccc(F)c4)[nH]c(=O)c3C2)cc1	-2.6	7.7
O=C(NCc1ccc(F)cc1)c1n[nH]c2c1CN(C(=O)C1CC1)CC2	-3.1	2.7
CCCC(C(=O)O)N1C(=O)C(=Cc2cccc(OC)c2OC)SC1=S (configuration not stated)	-27.6	22.0
COc1cc(Cl)c(C)cc1NC(=O)C1c2ccccc2C(=O)N2CCc3ccccc3C12 (configuration not stated)	-5.1	54.0*
COc1cccc(CSc2nc3c(c(=O)[nH]2)CN(Cc2ccc(F)cc2)CC3)c1	-0.9	23.6
Cc1ccc(C)n1-c1ccc(C(=O)NNC(=O)c2ccccc2C(F)(F)F)cc1	-3.2	.
C=CCOc1ccc(/C=C2/C(=O)ON=C2C)cc1OC	-3.8	87.0*
Cc1ccc(C(=O)NN(C)C)o1	.	-2.9
O=C(c1ccc(=O)[nH]n1)N1CCN(c2ccc(-c3ccccn3)nn2)CC1	-2.0	100.0*
Cc1ccc(Cc2c(C)nc3c(C(=O)NC4CCCC4)c[nH]n3c2=O)cc1	6.5	75.0*
SMILES	Pf apPOL block	mHTT CaM bind
COc1cccc(/C=C2\C(=O)NN(c3ccc(Br)cc3)C2=O)c1	1.1	7.0
COc1cc(OC)c(OC)cc1CN1CCc2nc(N3CCN(C)CC3)ncc2C1	-3.2	27.4
OC(COC12CC3CC(CC(C3)C1)C2)CN1CCC(Cc2ccccc2)CC1 (configuration not stated)	-11.0	3.6
COc1ccccc1/C=c1\sc2nc(=O)c(Cc3ccccc3)nn2c1=O	-0.6	2.0
COc1ccc(C2=N/C(=C\c3ccc(C)o3)C(=O)O2)cc1[N+](=O)[O-]	-1.2	5.0
CC1=NN(c2ccccc2)C(=O)/C1=C/c1cccc(C(=O)O)c1	0.1	5.0
CCn1c(N2CCC(C(=O)N3CCN(c4ccc(F)cc4)CC3)CC2)cc(=O)n(C)c1=O	3.7	70.5*
O=[N+]([O-])c1ccccc1-c1cc(-c2cc(Cl)ccc2O)n[nH]1	2.3	100.2*
COCCN=C1Nc2ccccc2CNC12CCN(C(=O)Nc1cccc(OC)c1)C2 (configuration not stated)	-3.9	7.5
COc1ccccc1C(=O)O/N=C1\C=C(C(C)C)C(=O)C=C1C	-4.9	+
O=C(Nc1ccccc1C(=O)O)c1cccc(C(=O)Nc2ccccc2C(=O)O)c1	-1.3	69.8*
OC(COCC12CC3CC(CC(C3)C1)C2)CN1CCN(Cc2ccccc2)CC1 (configuration not stated)	1.8	24.6
CC1(C)Cc2nc3sc(C(=O)O)c(N)c3cc2CS1	0.5	51.0*
CCNc1ccc(Br)cc1-c1nc2ccccc2n(CC)c1=O	-0.6	52.0*
Cc1ccc(C(=O)Nc2nccn(-c3ccc(Br)cc3)c2=O)cc1	4.5	5.0
